# CSC inhib: cancer stem cell inhibition. inhibition, % at 7.5 µM. cancer stem cell-like cells viability, luminescence. 300,000 compounds, 1.1% hits; in the data active means inhibition above about 75%; inconclusive means no clear call, values can overlap the other calls; tested in HMLE shEcad cells
# Mdm2 MdmX PPI: inhibitors of human Mdm2/MdmX interaction; SaOS-2 split-luciferase Mdm2/MdmX complementation, luminescence; inhibition, % at 8 µM; AID 485346; O15151+Q00987; 330,000 compounds, 3% hits;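 active means inhibition of at least 50% at 8 µM in the primary screen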
# Target sequence (O15151 whole entry, looked up): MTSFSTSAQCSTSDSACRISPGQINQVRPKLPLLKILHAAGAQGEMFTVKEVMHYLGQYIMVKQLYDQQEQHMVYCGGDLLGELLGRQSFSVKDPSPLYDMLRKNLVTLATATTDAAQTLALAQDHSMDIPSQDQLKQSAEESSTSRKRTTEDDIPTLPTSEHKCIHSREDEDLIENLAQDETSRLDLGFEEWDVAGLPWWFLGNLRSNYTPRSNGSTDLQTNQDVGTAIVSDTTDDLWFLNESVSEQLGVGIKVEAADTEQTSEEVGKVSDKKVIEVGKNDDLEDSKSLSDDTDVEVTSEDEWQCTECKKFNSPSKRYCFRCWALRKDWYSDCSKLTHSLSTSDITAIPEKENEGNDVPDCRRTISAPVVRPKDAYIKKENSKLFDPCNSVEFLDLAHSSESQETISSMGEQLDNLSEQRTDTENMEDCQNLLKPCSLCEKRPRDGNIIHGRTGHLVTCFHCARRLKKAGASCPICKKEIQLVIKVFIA
# Target sequence (Q00987 whole entry, looked up): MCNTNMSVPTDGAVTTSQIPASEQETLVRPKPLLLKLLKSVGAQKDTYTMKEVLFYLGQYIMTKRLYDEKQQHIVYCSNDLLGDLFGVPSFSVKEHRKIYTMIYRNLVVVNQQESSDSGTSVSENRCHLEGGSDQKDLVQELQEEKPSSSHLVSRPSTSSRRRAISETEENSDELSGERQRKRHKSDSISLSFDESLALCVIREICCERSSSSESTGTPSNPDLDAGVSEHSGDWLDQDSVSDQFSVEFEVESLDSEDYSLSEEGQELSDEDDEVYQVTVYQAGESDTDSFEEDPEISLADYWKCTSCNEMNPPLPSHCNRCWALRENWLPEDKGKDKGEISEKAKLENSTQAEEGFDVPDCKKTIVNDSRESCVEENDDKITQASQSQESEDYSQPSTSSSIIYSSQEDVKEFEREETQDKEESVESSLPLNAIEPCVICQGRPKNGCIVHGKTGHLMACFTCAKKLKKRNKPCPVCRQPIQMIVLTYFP
# MPTP block: permeability transition pore inhibition; isolated mouse mitochondria, Ca2+ swelling absorbance, 30 min; inhibition, % at 10 µM; 360,000 compounds, 1.4% hits; AID 602449;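 active means inhibition of 50% or more, scaled per plate between neutral and stimulator controls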;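 further: 0% = DMSO wells given calcium and 100% = 1 mM EGTA wells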
# Gli-Sufu block: Gli-Sufu pathway antagonism; Sufu-KO-LIGHT fibroblasts, Gli luciferase reporter luminescence; inhibition, % at 5 µM; 340,000 compounds, 0.74% hits; AID 588413;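 active means inhibition above about 55%, limit read from the data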;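 further: 0% = DMSO-treated cells and 100% = wells with medium but no cells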
# NR3A LBD binder: NR3A (human) ligand-binding domain modulation | 340,000 compounds, 2.5% hits | Tm shift relative to glycine control, % at 25 µM | NR3A LBD differential scanning fluorimetry, Tm shift; 0% = protein alone, 100% = glycine-bound protein;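 active means melting temperature shift of at least 10% of the positive control shift, at one fixed dose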
# Beta cell apopt: blocks beta cell apoptosis | INS-1E cytokine-induced death, ATP luminescence, 48 h; percent of positive-control rescue, neutral wells zero | protection from apoptosis, % (concentration not given with the values) | 300,000 compounds, 0.8% hits | AID 435005;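 active means Every replicate reaches about 75%, or at least half do and their mean reaches it too, limit read from the data; inconclusive means At least half of replicates reach the limit but their mean does not; inactive means Under half of replicates reach the limit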;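 further: 0% = cytokine-treated negative control wells and 100% = positive control rescue; higher means more ATP so stronger rescue from cytokine killing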
# * = called active by the depositor; ? = inconclusive; . = no result given. Compounds with a hit are over-represented: about 6.6% of the library has one in this group of screens.
SMILES,CSC inhib,Mdm2 MdmX PPI,MPTP block,Gli-Sufu block,NR3A LBD binder,Beta cell apopt
CC[C@@]1(O)C(=O)OCc2c1cc1n(c2=O)Cc2cc3ccccc3nc2-1,60,.,.,.,.,103*
CC(=O)OC(C)(C)/C=C/C(=O)C(C)(O)C1C(O)CC2(C)C3CC=C4C(CC(O)C(=O)C4(C)C)C3(C)C(=O)CC12C (stereo not drawn),.,.,-1,87*,-2,.
CCCCCn1c(=O)c(C(=O)Nc2ncccc2C)c(O)c2ccccc21,-3,18,12,24,0,88*
COc1cc(C)c(CN2CC=C(c3ccc(F)cc3)CC2)cc1C,27,35,0,23,0,-1
Clc1ccc(COC(Cn2ccnc2)c2ccc(Cl)cc2Cl)c(Cl)c1 (stereo not drawn),102*,13,8,2,3,11
c1ccc2c(CN3CCCCCCC3)c[nH]c2c1,7,-3,2,11,-3,104*
CCOC(=O)CNC(=O)N1Cc2cc(-c3ccc(OC)cc3)ccc2-n2nncc2C1,.,.,0,.,.,.
Oc1ccccc1/C=N/NP(=S)(c1ccccc1)c1ccccc1,97*,-32,-2,10,4,6
CC(=O)C1CCC2(O)C3CCC4=CC(=O)CCC4(C)C3CCC12C (stereo not drawn),.,.,-1,2,0,.
O=c1[nH]c(=S)[nH]c(O)c1N=Nc1ccc(SC(F)F)cc1,20,-23,2,-38,2,3
CCc1ccc(N2C(=O)NC(=O)/C(=C/c3cccn3CCOc3ccc(C)cc3)C2=O)cc1,.,14,-4,10,-14,10
Nc1c(C(=O)NCCCc2ccccc2)c2nc3ccccc3nc2n1Cc1cccs1,43,16,6,2,22*,-12
O=c1[nH]c(=O)n(Cc2ccc(F)cc2)c(O)c1C=NCCN1CCCCC1,7,2,0,3,20*,-1
Cc1cc(C)cc(N2C(=O)NC(=O)/C(=C\c3cccn3-c3ccccc3)C2=O)c1,?,18,5,0,24*,-22
CCC(C)C12CN3CCN(CC(C)(C3)C1=O)C2 (stereo not drawn),-6,-7,1,0,0,-3
Nc1ccc(CC2=NCCN2)cc1,.,.,-3,3,1,.
CN1CC2=CC(O)CC3Oc4c(O)ccc(c4[C@]23C)C1 (stereo partly drawn),-5,6,1,4,0,-4
CCN(CC)c1ccc(/C=C2/C(=O)NC(=O)N(Cc3ccco3)C2=O)cc1,-7,0,31,-10,24*,-11
O=c1c2ccccc2nc(-c2ccc(Cl)cc2Cl)n1-c1nccs1,33,26,2,9,-6,-2
Cc1sc2ccccc2c1CC1=NCCN1,-10,0,1,61*,-1,2
O=[N+]([O-])c1ccc2nc(N3CCNCC3)ccc2c1,1,10,.,-10,-2,.
O=C1OC(c2ccc([N+](=O)[O-])cc2)=N/C1=C/N1CC2CC(C1)c1cccc(=O)n1C2 (stereo not drawn),-16,-10,1,-18,-1,-1
CC1=CC2OC3CC4OC(=O)C=CC=CC(C(C)O)OCC(O)C(C)CC(=O)OCC2(CC1O)C4(C)C31CO1 (stereo not drawn),.,.,-1,90*,-3,.
CCOc1cc(/C=C2/C(=O)NC(=O)N(c3ccc(CC)cc3)C2=O)ccc1OC(=O)c1cccs1,-13,11,0,-15,74*,-1
COC(=O)C1=C(c2ccc(F)cc2OCc2ccccc2)C[C@@H]2CC[C@H]1N2C(=O)NCc1ccc(N(C)C)cc1,18,45,0,14,-3,-5
SMILES,CSC inhib,Mdm2 MdmX PPI,MPTP block,Gli-Sufu block,NR3A LBD binder,Beta cell apopt
O=C1NC(=S)NC(=O)C1Cc1ccccc1,.,.,0,8,13*,.
COc1ccc(C2SCC(=O)Nc3c2c(C)nn3-c2ccccc2)cc1 (stereo not drawn),17,10,3,7,11*,.
C=CCn1c(O)c(C(CC)=NCc2ccco2)c(=O)[nH]c1=O,-1,34,2,5,5,.
CC(=NNC(=S)N1CC2CCC(CC2)C1)c1nccs1,.,.,-1,91*,-3,.
O=c1[nH]c(=O)n(-c2ccccc2Cl)c(O)c1C=NCCN1CCCCC1,-9,7,1,7,401*,-4
CN1CCN(c2ccc([N+](=O)[O-])c(NCc3ccco3)c2)CC1,93*,6,0,17,-1,3
COc1ccc(OC(=O)N(C)C[C@@H]2OCc3cnnn3CCCC(=O)N([C@@H](C)CO)C[C@@H]2C)cc1,.,.,0,.,.,.
Cc1ccc(/C=C2\C(=O)NC(=S)N(c3ccccc3F)C2=O)s1,5,.,46,18,-8,-4
CCOC(=O)C(O)(c1ccc(NC(=O)Oc2ccccc2)cc1)C(F)(F)F (stereo not drawn),-3,9,1,41,16*,-1
O=C1NC(=O)C(Cc2ccccc2)(Cc2ccccc2)C(=O)N1Cc1ccccc1,.,.,2,3,-2,.
CCCCn1c(=O)c(C(=O)Nc2cccc(C)c2)c(O)c2ccccc21,4,35,6,-8,0,.
CCC(C)C1NC(=O)C(NC(=O)C(CC(C)C)N(C)C(=O)C2CCCN2C(=O)C(C)O)C(C)OC(=O)C(Cc2ccc(OC)cc2)N(C)C(=O)C2CCCN2C(=O)C(CC(C)C)NC(=O)[C@H](C)C(=O)[C@H](C(C)C)OC(=O)CC1O (stereo partly drawn),.,.,-1,90*,-2,.
CCOC(=O)c1c(NC(=O)c2c(N)n(CCCOC)c3nc4ccccc4nc23)sc2c1CCCC2,3,49,2,7,24*,2
CC(=O)[C@@]1(O)CCC2C3CC=C4C[C@@H](O)CC[C@]4(C)C3CC[C@@]21C (stereo partly drawn),-7,5,0,-2,-2,2
COC(=O)c1nc(-c2ccc3c(n2)C(=O)C(N)=C(OC)C3=O)c(N)c(-c2ccc(OC)c(OC)c2O)c1C,113*,36,1,58*,-15,111*
Oc1c(Br)cc(Br)cc1Oc1ccc(Br)cc1Br,108*,.,.,.,.,9
CCC1(CCO)C(=O)NC(=S)NC1=O,.,.,0,3,-2,.
CCCCCn1c(=O)c(C(=O)Nc2nc3ccccc3[nH]2)c(O)c2ccccc21,8,21,3,-1,-1,80*
COc1cc2c(cc1OC)-c1c(OC)c(OC)cc3c1C(C2)N(C)CC3 (stereo not drawn),26,44,1,3,-2,.
Cc1ccccc1NC(=NCCCN1CC1)Nc1ccccc1C,.,.,0,-1,-1,.
Cc1ccc2nsnc2c1-n1c(C)nc2ccccc2c1=O,12,28,0,2,17*,-7
c1ccc2c(CNC3CCCCC3)c[nH]c2c1,2,-7,.,7,1,115*
c1ccc(P(c2ccccn2)c2ccccn2)cc1,-19,-9,-1,9,-1,-11
COC(=O)C12OCC34C(CC5C(C)=C(O)C(=O)CC5(C)C3C(O)C1O)OC(=O)C(OC(=O)/C=C(\C)C(C)C)C24 (stereo not drawn),.,.,-1,88*,-1,.
O=C1NC(=O)C(=Cc2ccc(Cl)cc2)C(=O)N1,.,.,-2,.,.,.

# Screening results: PubChem, several laboratories
